# Bioassay records (PubChem BioAssay)
# Rows were chosen to be rich in hits. Some 28% of all compounds tested hit in one or more screens of this group.
# CYP2C19 activ – cytochrome P450 2C19 (human) activation; recombinant CYP2C19, luciferin-H EGE luminescence; active compounds read high; 0 = fully inhibited enzyme, 1 = untreated enzyme; 96,000 tested, under 10 active; activation factor at 5 µM; P33261;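 active = activation factor of at least 2 at 5 µM in the primary screen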;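 note: 0 = wells with 2.5 mM tranylcypromine and 1 = vehicle-only wells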
# CYP2C9 inhib – human CYP2C9 inhibition. CYP2C9 Supersomes, luciferin-H conversion, luminescence. 96,000 compounds, 20% hits. AID 777. inhibition, % at 5 µM;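 active = blocking of liver enzyme CYP2C9 beyond about 50% at 5 µM, limit read from the data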
# Target sequence (P11712 whole entry, looked up): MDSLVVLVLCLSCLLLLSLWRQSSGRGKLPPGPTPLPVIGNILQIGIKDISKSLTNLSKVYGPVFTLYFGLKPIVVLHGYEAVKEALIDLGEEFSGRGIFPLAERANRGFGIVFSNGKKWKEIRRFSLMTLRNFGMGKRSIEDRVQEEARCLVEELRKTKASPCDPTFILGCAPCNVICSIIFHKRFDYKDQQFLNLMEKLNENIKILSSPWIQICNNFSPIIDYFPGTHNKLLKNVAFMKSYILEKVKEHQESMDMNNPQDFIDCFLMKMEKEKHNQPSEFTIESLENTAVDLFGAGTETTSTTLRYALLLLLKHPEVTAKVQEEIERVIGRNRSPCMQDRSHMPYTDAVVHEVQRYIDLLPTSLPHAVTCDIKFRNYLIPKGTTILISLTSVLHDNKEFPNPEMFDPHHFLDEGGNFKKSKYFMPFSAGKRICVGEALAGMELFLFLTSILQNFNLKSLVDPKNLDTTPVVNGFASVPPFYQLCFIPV
# Plk1 PBD FP – blocks phosphopeptide binding to human Plk1 polo box domain. Plk1 PBD phosphopeptide binding, fluorescence polarization. 97,000 compounds, 0.13% hits. AID 693. P53350. inhibition, %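 (tested at about 20 µM)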; in the data active = inhibition above about 34%, passing the limit was not always enough
# CYP2C9 act – increases human cytochrome P450 2C9 activity | recombinant CYP2C9, luciferin-H conversion, luminescence; active compounds read high; factor 1 = untreated enzyme, 0 = blocked | activation factor at 5 µM | 96,000 compounds, 1.4% hits | AID 1024;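 active = activation factor of 2 or more for CYP2C9 at a 5 µM dose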;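 note: 0 = sulfaphenazole-blocked wells and 1 = vehicle-only wells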
# CYP2C19 inh – blocks human cytochrome P450 2C19. inhibition, % at 5 µM. P33261. CYP2C19 Supersomes, luciferin-H EGE luminescence, 30 min. 96,000 compounds, 21% hits. AID 778;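 active = CYP2C19 inhibition above a set limit at 5 µM in the primary screen, cut at about 50% in these data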;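 note: plate controls were negative control wells for no effect and 2.5 mM tranylcypromine positive control for full effect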
# PLK1 kinase inh – PLK1 (human) kinase inhibition; P53350; recombinant PLK1 kinase, TR-FRET peptide phosphorylation; inhibition, % at 10 µM; 97,000 compounds, 0.53% hits; AID 619;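 active = inhibition of 50% or more in the single-concentration screen; inactive = inhibition below 50%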;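 note: 0% = DMSO max control and 100% = H-89 dihydrochloride min control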
# * marks the source's active call; other numbers are inactive results; · = not tested or not shown.
SMILES,CYP2C19 activ,CYP2C9 inhib,Plk1 PBD FP,CYP2C9 act,CYP2C19 inh,PLK1 kinase inh
COc1ccc(-c2nn(C)c(=O)c3ccccc23)cc1CNS(C)(=O)=O,0.9,18.8,7.6,0.8,6.5,-1.8
Cc1cc(Nc2ccc3c(c2)OCCO3)n2ncnc2n1,0.9,42.1,-14.9,0.6,5.5,4.5
Cn1nc(-c2ccc(Cl)cc2)c2cc(C(=O)NCCN3CCOCC3)sc21,0.5,70.5*,19.0,0.3,48.7,40.0
CC(=O)/C(C#N)=C1\NC(=O)C(Cc2ccc(C)c(C)c2)S1 (stereo not given),1.1,94.4*,-7.4,0.1,-5.4,-17.8
CC(C)CNS(=O)(=O)c1ccc(CCC(=O)Nc2cc(Cl)ccc2Oc2ccccc2)cc1,0.5,73.1*,7.6,0.3,45.2,-13.0
Cc1ccc(NC(=S)NCc2cccs2)c(C)c1,0.3,15.7,9.3,0.8,72.7*,-32.2
Cc1c(C(=O)N2CC(C)OC(C)C2)oc2ccccc12 (stereo not given),0.8,-63.9,·,1.6,16.7,·
CCOC(=O)N1CCN(c2ccc(C(=O)c3ccccc3)cc2F)CC1,0.2,86.9*,-37.7,0.1,76.5*,-10.8
COc1ccc(C)cc1NC(=O)c1ccc2c(c1)OCO2,0.1,-76.5,-7.5,1.8,85.9*,-13.9
COc1ccc(CCNC(=O)COC(=O)c2cnccn2)cc1,0.6,19.2,-29.6,0.8,35.1,-5.2
CCOc1ccc(S(=O)(=O)N(C)c2ccc(OCC(=O)NCc3ccco3)cc2)cc1,0.1,100.0*,-22.1,0,86.1*,3.7
O=C(CSc1nc2ccsc2c(=O)n1NC(=O)c1ccccc1)NCc1ccco1,0.4,64.5*,36.8,0.4,59.5*,-8.5
C=CCC1(O)CC(c2ccco2)NC(c2ccco2)C1CCC (stereo not given),1.1,-7.8,-26.2,1.1,-15.0,-2.9
C=CCNC(=O)C1CC(=O)N(c2ccc(Br)cc2)C1 (stereo not given),0.7,1.6,6.9,1,32.4,-10.4
Cc1ccc(C)c(N(CC(=O)N/N=C/c2ccc(-c3ccc([N+](=O)[O-])cc3)o2)S(=O)(=O)c2ccccc2)c1,0.8,60.7*,-13.9,0.4,18.7,-3.4
COc1ccc(NC(=O)c2c(Cl)n(C)c3ccccc23)cc1,0.9,-125.8,-23.9,2.3*,13.1,-8.0
C=CCOc1nc2c(c(=O)n(Cc3ccc(Cl)c(Cl)c3)c(=O)n2C)n1C,·,·,-14.9,·,·,-14.2
O=C(NC1CCSC1=O)c1ccc(Cl)cc1 (stereo not given),1,-13.3,-17.5,1.1,-2.2,12.3
CCc1c(O)nc(SCC(=O)Nc2ccccc2C)[nH]c1=O,1.2,1.4,14.6,1,-18.8,-8.3
C=CCn1c(SCc2ccc(C#N)cc2)nnc1-c1cccc(OC)c1,0.1,64.2*,-16.9,0.4,90.6*,-17.3
CN(Cc1ccccc1)c1nc(N)c([N+](=O)[O-])c(Nc2cccc(F)c2)n1,0.6,78.6*,-2.6,0.2,38.1,-6.0
COCCn1nnnc1C(c1ccccn1)N1CCN(c2cc(C)ccc2C)CC1 (stereo not given),0.2,69.8*,7.5,0.3,83.0*,-10.7
COc1cc(OC)cc(C(=O)NCCNC(=O)c2ccccc2)c1,0.5,46.4,-41.2,0.5,53.3*,-7.1
O=C(NCc1ccco1)c1ccc2c(=O)n(Cc3ccco3)c(SCC(=O)N3CCCC3)nc2c1,0.8,63.7*,0.9,0.4,22.8,-0.4
COc1ccccc1NC(=O)c1sc2ncn(Cc3ccccc3C)c(=O)c2c1C,0.7,-49.6,0.1,1.5,34.4,-40.0
SMILES,CYP2C19 activ,CYP2C9 inhib,Plk1 PBD FP,CYP2C9 act,CYP2C19 inh,PLK1 kinase inh
COc1ccc(NC(=O)CSc2nc(N3CCCCC3)nc(N3CCCCC3)n2)cc1,1.1,-7.7,1.1,1.1,-9.2,-4.8
Cc1cc(C(F)(F)F)nn1Cc1n[nH]c(=S)n1-c1cccc(Cl)c1,1.1,-10.5,-7.4,1.1,-7.3,3.0
Cc1cc2c(C)cc(=O)oc2c2c1NCCC2,0.8,-210.0,-15.5,3.1*,16.0,-19.1
Nc1ccc(Cc2nc3cc4ccccc4cc3[nH]2)cc1,0.6,33.4,-16.4,0.7,38.5,-18.2
O=C(C(Cc1ccccc1)n1cccc1)N1CCc2ccccc21 (stereo not given),0.9,19.1,·,0.8,6.7,·
CCOc1ncccc1C(=O)OCC(=O)NCCc1ccccc1,0.3,15.5,-7.7,0.8,67.7*,-6.3
